Source: PubChem BioAssay (several laboratories)
Shn3 inh set2 = reduces Shn3 3'UTR luciferase signal in osteoblasts. 360,000 tested, 0.52% active. Clone20 osteoblast Shn3 3'UTR firefly luciferase, 24 h. inhibition, % at 12.5 µM;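 active = mean inhibition of at least 75% with every replicate also reaching 75%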;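 note: 0% = median of neutral control wells and 100% = pilot-screen positive control compound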
Jurkat NFkB inh = lowers PMA/ionomycin-induced NF-kB signal in Jurkat cells; inhibition, % at 4 µM; PMA/ionomycin-induced NF-kB luciferase reporter, luminescence; 330,000 tested, 0.53% active; AID 435003; in the data active = inhibition above about 50%
LMP1 NFkB inh = reduces LMP1-driven NF-kappaB luciferase signal | AID 504558 | inhibition, % at 12.5 µM | 350,000 tested, 0.69% active | LMP1-induced NF-kappaB luciferase reporter cells, luminescence; in the data active = inhibition above about 41%;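 note: 0% = neutral control wells and 100% = reference inhibitor control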
Gli-Sufu antag = antagonists of Gli-Sufu signaling | Sufu-KO-LIGHT fibroblasts, Gli luciferase reporter luminescence | inhibition, % at 5 µM | 340,000 tested, 0.74% active;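 active = inhibition above about 55%, limit read from the data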;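 note: 0% = DMSO-treated cells and 100% = wells with medium but no cells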
MITF TRPM1 inh = reduces MITF-dependent TRPM1 promoter luciferase signal. SK-MEL-5 TRPM1 promoter luciferase, 24 h. inhibition, % at 12.5 µM. 330,000 tested, 0.83% active;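 active = mean inhibition across replicates of 60% or more, whatever share of single replicates reaches that level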
697 NFkB inh = lowers PMA/ionomycin-induced NF-kB signal in 697 B cells. 697 B-cell NF-kB luciferase reporter, 16 h. inhibition, % at 4 µM. 330,000 tested, 0.33% active. AID 435022; in the data active = inhibition above about 35%
Jurkat NFkB conf = inhibitors of the PMA/ionomycin-induced NF-kB reporter in Jurkat cells, retest; shares compounds with Jurkat NFkB inh; Jurkat NF-kB luciferase, 16 h; inhibition, % at 4 µM; 2,700 tested, 27% active;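 active = inhibition reaching about 45% at 4 µM in either replicate, limit read from the data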;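 note: plate controls were PMA/ionomycin stimulated DMSO wells for no effect and unstimulated DMSO wells for full effect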
Active calls of the source: *; x = no result given. In the library only some 2.3% were active in any assay of this set; here they are far more common.

SMILES	Shn3 inh set2	Jurkat NFkB inh	LMP1 NFkB inh	Gli-Sufu antag	MITF TRPM1 inh	697 NFkB inh	Jurkat NFkB conf
COc1ccc(NC(C)=O)cc1CNC(=O)COc1ccccc1C(=O)Nc1cccc(C)c1C	7	-3	5	2	12	8	x
CNc1nc2c(-c3ccc(Cl)cc3)nnn2c2ccccc12	-17	-34	-32	-2	22	-21	x
O=C1CC(c2cc(Br)ccc2F)c2cc3c(cc2N1)CCC3 (stereo not drawn)	37	73*	2	37	21	8	48*
CCCCCC(=O)N1C[C@@H](O)[C@H](n2cc(COC(=O)c3ccccc3)nn2)C[C@@H]1c1ccc(OC)cc1	-28	x	1	x	x	x	x
CCCCn1c(N)c(N(CC(C)C)C(=O)CSCC(=O)Nc2cccc(C)c2)c(=O)[nH]c1=O	10	9	2	-6	-12	5	x
COc1ccc(N2C(=O)c3cc4ccccc4cc3C2=O)cc1	-11	5	2	6	16	21	x
NNC(=O)c1cccc(COc2ccc(Br)cc2)c1	-22	-47	38	-153	-6	3	x
COc1ccccc1-c1cc(C(F)(F)F)nc(S(=O)(=O)CCCC(=O)O)n1	3	-6	-15	9	12	-10	x
O=C(O)c1ccc(N/N=C/c2ccc3c(c2)OCO3)cc1	60	75*	65*	48	83*	29	43
CC(=O)C1=C(O)C(=Cc2ccccc2)OC1=O	-10	x	-6	x	x	x	x
CCOC(=O)Cc1csc(N/C(=N/S(=O)(=O)c2ccc(F)cc2F)c2ccccc2)n1	-7	-6	2	-3	14	5	x
O=C(Nc1ccc(-c2nc3ccccc3o2)cc1)c1cccnc1	2	-100	-33	-56	-23	-196	x
Cc1cc(C(=O)CN2C(=O)c3ccccc3S2(=O)=O)c(C)n1-c1ccccc1	61	66*	74*	15	81*	-34	-1
COc1ccc(-c2csc(Nc3ccccc3)n2)cc1	-101	-196	-39	-121	-62	-172	-82
N#C/C(=N\Nc1ccc(Cl)cc1)C(=N)N1CCCCCC1	-32	-215	-71	-54	-62	-209	-92
CCOc1ccc2c(c1)sc(N)[n+]2Cc1cc(C)cc2cccnc12	55	62*	19	20	12	-80	51*
COc1ccc(OC)c(CN2CCCCCC2)c1	3	0	4	6	0	17	x
Nc1nc(-c2ccccc2)cc(N2CCCCC2)n1	x	55*	7	5	27	-33	42
c1ccc(-c2cc(-c3ccccc3)on2)cc1	-60	-209	-10	-72	-76	-206	-151
O=C(N/N=C/c1ccccn1)c1cc(-c2ccc(Br)cc2)nc2ccccc12	55	54*	3	72*	66*	-63	19
CSc1ccc(/C=C(\NC(=O)c2ccccc2)C(=O)NCCN2CCOCC2)cc1	-1	-3	1	-17	-5	9	x
CCOC(=O)C1=CCN(S(=O)(=O)c2ccccc2Cl)C1c1ccc(C)cc1 (stereo not drawn)	-8	x	x	x	x	x	x
CCOC(=O)c1c(NC(=O)CSc2c[nH]c3ccccc23)sc2c1CCC2	23	55*	-26	9	x	-19	10
COc1ccc(C=O)cc1C1=CC(=O)C[C@H](c2ccc(Cl)cc2)C1	11	13	-2	-3	8	22	x
Cc1noc(C)c1COc1ccc(C(=O)OCC(=O)Nc2ccc(S(N)(=O)=O)cc2)cc1	-5	12	11	-2	0	11	x
Fc1ccccc1CSc1nnc(-c2cccnc2)o1	-112	-80	-25	-87	-42	-67	x
CCOC(=O)c1c(C)[nH]c(C)c1S(=O)(=O)N(C)CC(=O)Nc1ccccc1OC	-5	2	1	-10	-6	-3	x
Cc1cccc(-c2noc(-c3ccc(Cl)cc3[N+](=O)[O-])n2)c1	-111	-161	-89	-98	-72	-187	-103
COc1ccc(C(=O)Nc2cccc3cccnc23)cc1OC	-17	-8	-1	-8	-53	20	x
